NPSR antag: antagonists of human neuropeptide S receptor cAMP signaling; CHO-NPSR cells, cAMP TR-FRET, antagonist mode; Potency, µM (titrated, usually from 38.3 µM), without a hit: top-dose activity change, negative = inhibition, most hits filed as inhibitors; 220,000 compounds, 1% hits; AID 1461; note: potency is the fitted concentration of half-maximal effect; nearly all actives have a fitted effect of over 50% in size
Sfp inh: inhibitors of Bacillus subtilis Sfp phosphopantetheinyl transferase; AID 1490; Potency, µM, for the others: largest response in the series, negative = inhibition, most hits filed as inhibitors; 310,000 compounds, 3.5% hits; Q9F4F7; Biochemical Sfp PPTase activity, qHTS;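 note: the enzyme is Sfp with the accession as filed and its product quenches rhodamine fluorescence; potency is the fitted concentration of half-maximal effect; 0% = enzyme reaction without inhibitor and -100% = no enzyme wells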
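Sfp 15 nM + cpd, 15 min RT; start w/ rhodamine-CoA 5 uM, BHQ-2-YbbR 12.5 uM (final); 50 mM Hepes pH 7.6, 10 mM MgCl2, 0.01% NP-40, 0.01% BSA; read 525/598 nm at 0 and 30 min.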
RGS12 GoLoco inh: RGS12 GoLoco-Gai1 interaction inhibition; Gai1:RGS12 GoLoco peptide FP, rhodamine, 10 min; Potency, µM (top dose mostly 61.6 µM), for inactives: at the top dose activity, negative = inhibition, hits mostly inhibitors; 230,000 compounds, 0.44% hits; P63096; active = well fitted inhibition curve with a large enough effect, not every such curve was filed as active; inactive = no such curve, though single readings can be large or run the other way; note: potency is the fitted concentration of half-maximal effect; nearly all actives have a fitted effect of over 30% in size
KDM4E inh: blocks human JMJD2E demethylase activity. B2RXH2. JMJD2E catalytic domain, FDH-coupled NADH fluorescence (FDH is formaldehyde dehydrogenase). Potency, µM (highest dose often 57.1 µM), for inactives: at the top dose activity change, negative = inhibition, usual class: inhibitors. 230,000 compounds, 1.6% hits; active = well fitted inhibition curve with a large enough effect, not every such curve was filed as active; inconclusive = small, poorly fitted or top-dose-only effect, or another doubt; inactive = no such curve, though single readings can be large or run the other way;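 note: potency is the fitted concentration of half-maximal effect; 0% = wells with enzyme and -100% = buffer wells without enzyme; nearly all actives have a fitted effect of over 50% in size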
FBPA coupling cs: inhibits coupling enzyme system, counter-screen for aldolase hits. coupling enzyme system counterscreen, AmpLite Red fluorescence. activity change, negative = inhibition, % at 58.2 µM, hits read low. 290,000 compounds, 0.67% hits; in the data active = activity change below about -30%
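Fluorescence at 525 nm excitation and 598 nm emission measured inhibition of the coupled detection system without aldolase. Compounds (at 57.5 uM final) were preincubated 10 min at room temperature with coupling enzyme reagent before a 20 min substrate/AmpLite Red step.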
ALDH1A1 block: ALDH1A1 (human) enzyme inhibition | AID 1030 | Purified ALDH1A1, NADH fluorescence, propionaldehyde substrate | 220,000 compounds, 7.3% hits | Potency, µM (doses to about 75.3 µM), inactives show at the highest dose activity, negative = inhibition, actives largely listed as inhibitors; active = well fitted inhibition curve with a large enough effect, not every such curve was filed as active; inconclusive = small, poorly fitted or top-dose-only effect, or another doubt; inactive = no such curve, though single readings can be large or run the other way;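 note: potency is the fitted concentration of half-maximal effect; plate controls were no enzyme wells and a reference inhibitor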
Target sequence (P00352 whole entry, looked up): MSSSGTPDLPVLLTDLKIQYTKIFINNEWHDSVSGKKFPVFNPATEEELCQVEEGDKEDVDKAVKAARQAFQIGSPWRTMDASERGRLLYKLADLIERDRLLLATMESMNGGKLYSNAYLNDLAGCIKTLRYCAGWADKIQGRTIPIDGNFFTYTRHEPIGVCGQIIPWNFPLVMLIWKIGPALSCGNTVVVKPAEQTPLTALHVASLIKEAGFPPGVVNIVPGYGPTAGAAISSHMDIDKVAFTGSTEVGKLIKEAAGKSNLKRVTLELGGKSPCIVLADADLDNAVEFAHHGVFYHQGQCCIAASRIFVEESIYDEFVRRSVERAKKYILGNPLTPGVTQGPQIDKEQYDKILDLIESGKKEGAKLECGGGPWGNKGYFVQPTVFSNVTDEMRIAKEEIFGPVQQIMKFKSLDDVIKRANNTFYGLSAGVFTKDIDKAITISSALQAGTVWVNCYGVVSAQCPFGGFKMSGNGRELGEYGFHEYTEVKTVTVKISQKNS
Active calls of the source: *; ? = inconclusive; / = not tested or not shown; [ ] = dose if it differs, or a comment. In the library only some 8.5% were active in any assay of this set; here they are far more common. Unless noted, calls come from the whole dose curve; as a rule, active = well fitted curve in the direction sought with a large enough effect; inconclusive = small, poorly fitted or top-dose-only effect, or another doubt; inactive = no such curve, though single readings can be large; an effect the other way counts as inactive or inconclusive. Unless noted, % is set by controls: 0 for no effect and ±100 for the full control effect.

SMILES	NPSR antag	Sfp inh	RGS12 GoLoco inh	KDM4E inh	FBPA coupling cs	ALDH1A1 block
N#CC1=C(N)NC(SCC(=O)Nc2ccccc2)=C(C#N)C12CCCC2	-28.2%[46.1 µM]	3.8%	3.7%	-12.7%	2.7	4.47µM*
CN1CCN(CCC(=O)N/N=C/c2ccccc2F)CC1	10.2%	5.9%	-9.7%	5.5%	2.7	/
COc1ccc(CN2CCN(C(=O)C3CCC(CNS(=O)(=O)c4ccccc4)CC3)CC2)c(OC)c1OC (stereo unspecified)	4.1%	-1.2%	0.5%	-1.4%	-0.6	14.1µM*
CC1(C)Cc2ccccc2-c2n[nH]c(=S)n21	2.3%[46.1 µM]	44.7µM*	6.8%	-5.0%	0.3	12.6µM*
CC1CCc2c(sc(NC(=O)CSc3ncn[nH]3)c2C#N)C1 (stereo unspecified)	-13.4%	5.0%	3.7%	-2.2%	4.6	/
O=C(CSc1ccc(F)cc1)Nc1ccc(Br)cc1	-8.4%	8.3%	12.4%	-2.9%	2.2	20µM*
O=C(c1ccc(Br)o1)N(Cc1ccccc1)Cc1ccccc1	-40.2%	-27.9%	3.7%[88.7 µM]	-16.5%	9.0	0.794µM*
Cc1cc(SCC(=O)NC(=O)NCc2ccco2)nc2c(C)cccc12	?	10µM*	16.9%	-22.7%	5.1	22.4µM*
Nc1nc(-c2ccc3c(c2)CCC(=O)N3)cs1	8.9%	39.8µM*	4.9%	1.4%	1.3	?
CCCCOc1ccc(CC2CCC(=O)NC2=O)cc1 (stereo unspecified)	-6.8%	2.2%	0.0%	-0.7%	-5.1	10.0%
CCC(C)(C)n1nnnc1CN1CCc2ccccc21	-1.1%[46.1 µM]	0.9%	10.3%	0.8%	-0.7	-15.9%
CC(NC1CCCC1)c1ccccc1 (stereo unspecified)	-9.6%	0.7%	-6.4%	7.6%	0.1	-5.5%
O=c1nc2n(c3c4c(sc13)CCC4)CCC2	-5.7%[46.1 µM]	4.5%	11.7%	0.8%	-7.3	17.8µM*
O=S(=O)(Nc1ccccn1)c1cnc(Cl)c(Br)c1	1.4%[46.1 µM]	4.9%	7.9%	3.4%	6.6	-0.6%
COc1cccc(NC(=O)Nc2cccc(C(=O)O)c2)c1	1.9%	12.9%	12.2%	-4.8%	3.6	5.9%
CCCn1c2ccccc2c2nnc(SCC(=O)Nc3cc(C)on3)nc21	-26.0%[46.1 µM]	7.1%	15.4%	-22.3%	-0.1	?
CCCc1cc(=O)oc2cc(OCC(=O)NCCc3c[nH]c4ccccc34)ccc12	/	28.2%	/	/	-4.9	/
CSc1ccc(S(=O)(=O)Nc2ccc(S(=O)(=O)Nc3ccc(C)cc3)cc2)cc1	-16.6%[46.1 µM]	15.3%	-0.2%	-7.8%	8.2	8.91µM*
O=c1c2c([N+](=O)[O-])cc([N+](=O)[O-])cc2sn1-c1ccc(Br)cc1	26.4%	8.91µM*	5.01µM*	3.55µM*	-0.5	1.41µM*
OCCSCc1ccccc1	/	/	-0.7%[14.2 µM]	/	/	0.4%[13.5 µM]
Cc1cc(N2CCCC2)c(C)cc1C=O	-10.6%[46.1 µM]	-2.1%	16.6%	1.3%	1.6	14.1µM*
N#Cc1c(NC(=O)C2CC(Cl)=CCC2C(=O)O)sc2c1CCCC2 (stereo unspecified)	-18.8%	19.1%	3.6%	-0.5%	16.8	17.8µM*
CCn1c(SCC(=O)Nc2ccccc2)nc2c1c(=O)n(C)c(=O)n2C	5.2%[46.1 µM]	15.6%	-7.5%	3.2%	0.6	-1.9%
COc1cc(/C=C2/SC(=S)N(CC3CCCO3)C2=O)ccc1O (stereo unspecified)	-8.4%	?	247.6%	-3.1%	0.1	0.141µM*
CCC(CC)C(=O)c1c[nH]c(C(=O)NCCCN2CCOCC2)c1	-5.2%[46.1 µM]	8.0%	7.3%	4.9%	-1.1	3.3%
C=CCn1c(C(CC)CC)nc2ccccc21	14.2%	3.8%	3.8%	3.9%	1.6	/
C/C(CCC(=O)OC[C@@H]1O[C@H](C#Cc2ccccc2)C=C[C@@H]1Oc1ccc(C)cc1)=N/OC[C@@H](O)COCc1ccco1	/	16.4%	/	/	1.2	-0.4%[13.5 µM]

High-throughput results from PubChem BioAssay.
